# Reference: PubChem BioAssay (NCI)
# About 79,000 compounds went through this panel and 15% of them were active in at least one assay; those are over-represented in the sample as a whole. Calls of active or inactive are those of the source. Cut-off read from the data, not from the text of the source: active = growth inhibition above about 70%; inactive = the rest.
# Assay: NCI Yeast Anticancer Drug Screen. Data for the mlh1 rad18 strain (AID 175)
# Conditions: S. cerevisiae mlh1 rad18 strain growth inhibition; at 50.0 µM; stronger effect = higher value
# Outline: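 In this whole-cell yeast screen, a strain with altered DNA damage repair is challenged with compound, and its growth is measured against matched vehicle-treated controls.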
row,Structure (SMILES),growth inhibition
1,Nc1ccc2c(c1)Oc1ccc(N)cc1O2,5.15% (inactive)
2,CCCCOP(O)(=S)OCCCC.[Y],-2.75% (inactive)
3,COc1c(O)cc2c(c1OC)-c1ccc(SC)c(=O)cc1C(NC(C)=O)CC2 (stereo not given),23.9% (inactive)
4,C1=C[N-]c2c3c(ccc2=C1)=CC=C[N-]3.C1=C[N-]c2c3c(ccc2=C1)=CC=C[N-]3.C1=C[N-]c2c3c(ccc2=C1)=CC=C[N-]3.[Co+3].[O-][Cl+3]([O-])([O-])O,8.2% (inactive)
5,ClCc1nc(-c2ccco2)no1,29.9% (inactive)
6,CCCCCCCCCCCCCCCC(=O)OCC1OC(OC)C2NP(=O)(N(CCCl)CCCl)OC1C2O (stereo not given),73% (active)
7,BrP(Br)(c1ccccc1)(c1ccccc1)c1ccccc1,-0.1% (inactive)
8,CCCCCSP(SCCCCC)c1ccccc1,61.8% (inactive)
9,CN=NNc1nc[nH]c1C(N)=O,40.5% (inactive)
10,ClCCN(CCCN(CCCl)c1ccccc1)c1ccccc1,-27.9% (inactive)
11,CCOC(=O)N[N+]12CCN(CC1)CC2,-11.1% (inactive)
12,CC(O)C[As](=O)(O)c1cccc(Cl)c1 (stereo not given),39.5% (inactive)
13,CC1(C)OC2OCCC(N=[N+]=[N-])C2O1 (stereo not given),-4.4% (inactive)
14,CC(=O)Nc1cccc([As+](C)(C)C)c1,16.9% (inactive)
15,O=C(CC(=O)c1ccccc1)c1ccccc1.O=C(CC(=O)c1ccccc1)c1ccccc1.[Pd],19.8% (inactive)
16,COc1ccc2[se]c(C)nc2c1,-18.6% (inactive)
17,CC[O-].CC[O-].O=C([CH-]C(=O)c1ccccc1)c1ccccc1.O=C([CH-]C(=O)c1ccccc1)c1ccccc1.[Ti+4],26.1% (inactive)
18,Oc1cccc(-c2ccccc2)c1,21.2% (inactive)
19,CN1CCC(O)(c2ccccc2)C(C(O)c2ccccc2)C1 (stereo not given),-20.6% (inactive)
20,COc1cc2c(c(OC)c1OC)-c1ccc(SC)c(=O)cc1[C@@H](NC(C)=O)CC2,-7.3% (inactive)

row,Structure (SMILES),growth inhibition
1,O=C(CC(=O)c1ccccc1)c1ccccc1.[Tl],98.1% (active)
2,C1CC[N-]CC1.C1CC[N-]CC1.[Cl][Pt+2]([Cl])([Cl])[Cl],-18.8% (inactive)
3,NC(=O)c1cccc([As]=O)c1 (stereo not given),-17.6% (inactive)
4,COc1cccc(C2CC(=O)c3cccn32)c1 (stereo not given),-17.2% (inactive)
5,CC(=O)c1ccc(Br)cc1,1% (inactive)
6,O=C1Nc2ccccc2C12CNCS2 (stereo not given),8.2% (inactive)
7,Cc1cccc(CCl)c1,-23.4% (inactive)
8,O=C1NC(=S)NC(=O)C1=Cc1ccc2ccccc2n1,-16.4% (inactive)
9,Clc1cccc(Cl)c1C(Cl)Cl,-11.2% (inactive)
10,O=N[O-].O=N[O-].[Co].[NH-]CC[N-]CCO.[NH-]CC[N-]CCO,7.55% (inactive)
11,CCOP(O)OCC,-1.35% (inactive)
12,CCC1(c2ccc(C)cc2)C(=O)NC(=S)NC1=O,11.8% (inactive)
13,N#CN,-5.8% (inactive)
14,OC[C@@H](O)[C@@H](O)CO,10.1% (inactive)
15,Cc1ccc(S(=O)(=O)OC2CN3CCC2CC3)cc1 (stereo not given),51.5% (inactive)
16,O=S(c1ccc(Cl)cc1)c1ccc(Cl)cc1,19.1% (inactive)
17,O=C([CH-]C(=O)c1ccccc1)c1ccccc1.[CH2-]C.[CH2-]C.[Tl+3],55.1% (inactive)
18,NC(=O)C(N)C(F)c1ccccc1 (stereo not given),16.8% (inactive)
19,CC([NH-])C[NH-].CC([NH-])C[NH-].[Cl-].[Cl-].[Co+3].[O-][Cl+3]([O-])([O-])O (stereo not given),1.6% (inactive)
20,Clc1cccc2nncc(N3CC3)c12,9.25% (inactive)
